# Reference: PubChem BioAssay (NCATS)
# Where “and” joins values, the source holds several entries; their conditions need not be identical. Equal values may be shown once. Results filed as inconclusive are left out. Calls of active or inactive are those of the source. Unless noted, the call rests on the fitted dose curve.
# How the values were obtained:
# [1] = qHTS Assay for Lipid Storage Modulators (AID 1519); settings: Drosophila S3 cells, BODIPY lipid droplet/cell ratio, laser cytometry, cells loaded with oleic acid; on activity change, negative = inhibition: on the % scale 0 is the no-effect control and ±100 the full control effect
# Method in brief: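 Cells seeded at 5,000 per well were treated with compounds over a concentration series and loaded with oleic acid (400 uM, as added). Lipid droplet fluorescence (488 nm excitation, 500-530 nm channel) was read by laser-scanning cytometry and normalized to 20 uM Triacsin C.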
# [2] = Validation of Assay for Modulators of Lamin A Splicing (AID 1459; active means well fitted curve in the direction sought with a large enough effect in the signal ratio; the % refers to the signal ratio;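 further: cells exposed to compound for two days before reading; 0% is about no effect; ratio rise marks activators and ratio drop marks inhibitors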); settings: Lamin A splicing dual RFP/GFP fluorescence reporter; series mostly up to 9.22 µM
# Method in brief: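 S3 HeLa cells stably expressing a lamin A-EGFP splicing minigene and DsRed2 were seeded at 600 cells/well in Opti-MEM with 2% FBS, pin-dosed, and incubated 48 hrs at 37 °C, 5% CO2. Laser-scanning cytometry (488 nm) gave GFP/RFP total intensity ratio.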
# [3] = molecular target: DNA repair nuclease/redox regulator APEX1 (Homo sapiens) (UniProt P27695); test: qHTS Validation Assay for Inhibitors of the Human Apurinic/apyrimidinic Endonuclease 1 (APE1) (AID 1705; active means well fitted curve in the direction sought with a large enough effect; an effect the other way counts as inactive or inconclusive;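 further: TAMRA fluorescence gain over two minutes as APE1 cuts a quenched THF abasic duplex; on the % scale 0 is the no-effect control and ±100 the full control effect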); settings: purified APE1 endonuclease activity, fluorescence, titration; series mostly up to 57.1 µM
# Method in brief: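 Human APE1 was preincubated with compound for 15 min at room temperature, then 50 nM (final) THF-abasic double-stranded DNA substrate bearing 5'-TAMRA and 3'-BHQ-2 was added. Incision-driven fluorescence rise (ex 525/em 598 nm) was read kinetically.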
# [4] = molecular target: Alpha-galactosidase A (Homo sapiens) (UniProt P06280); test: Counterscreen for Glucocerebrosidase Inhibitors: qHTS Assay for Human alpha-Galactosidase at pH 4.5 (AID 992; active means well fitted curve in the direction sought with a large enough effect; an effect the other way counts as inactive or inconclusive; further: 0% is about no effect); settings: purified enzyme, fluorogenic substrate; series mostly up to 76.9 µM
# Method in brief: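 Human enzyme (2 nM) with 80 uM 4-methylumbelliferyl alpha-D-galactopyranoside in 50 mM citric acid, 0.005% Tween-20, pH 4.5, 20 min at room temperature. Compounds 0.7 nM–77 uM; fluorescence Ex 365/Em 440 after pH 10 stop; AC50 from Hill fits.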
# [5] = molecular target: alpha-glucosidase (Oryza sativa, rice) (UniProt Q653V4); test: Counterscreen for Glucocerebrosidase Inhibitors: qHTS Assay for Rice alpha-Glucosidase at pH 5.0 (AID 997; active means well fitted curve in the direction sought with a large enough effect; an effect the other way counts as inactive or inconclusive;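 further: 0% = full activity with enzyme and -100% = basal without enzyme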); settings: rice alpha-glucosidase enzyme activity; series mostly up to 76.9 µM
# Method in brief: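 Rice alpha-glucosidase (4 nM final) with 400 uM 4-methylumbelliferyl-alpha-D-glucopyranoside in citrate buffer pH 5.0, 20 min at room temperature, stopped at pH 10; fluorescence 365/440 nm, compounds 0.7 nM–77 uM, AC50 from Hill fits.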
# [6] = Counterscreen for APE1 Inhibitors: Fluorescent Dye Displacement Validation Assay (AID 1707; active means well fitted curve in the direction sought with a large enough effect; an effect the other way counts as inactive or inconclusive;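 further: plate controls were ThO with dsDNA and no compound for no effect and ThO without dsDNA for full effect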); settings: fluorescent dye displacement from DNA; series mostly up to 57.1 µM
# Method in brief: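 Thiazole Orange (250 nM) bound to 50 nM TAMRA-labelled dsDNA with tetrahydrofuran abasic site; displacement by DNA-binding compounds lowers fluorescence. Buffer 50 mM Tris-HCl pH 7.5, 50 mM NaCl, 2 mM MgCl2, 0.01% Tween-20; endpoint read at 480/540 nm.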
# [7] = molecular target: Endonuclease 4 (Escherichia coli (strain K12)) (UniProt P0A6C1); test: Counterscreen for APE1 Inhibitors: qHTS Validation Assay for Inhibitors of Endonuclease IV (AID 1708; active means well fitted curve in the direction sought with a large enough effect; an effect the other way counts as inactive or inconclusive; further: on the % scale 0 is the no-effect control and ±100 the full control effect); settings: E. coli endonuclease IV, DNA cleavage fluorescence; series mostly up to 57.1 µM
# Method in brief: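 Enzymatic AP-site incision assay using a double-stranded THF substrate labelled with TAMRA and BHQ-2; released fluorescence signals activity. Enzyme 2 nM, substrate 50 nM, 15 min compound preincubation.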
# [8] = qHTS for differential inhibitors of proliferation of Plasmodium falciparum line 3D7 (AID 1876; active means well fitted curve in the direction sought with a large enough effect; an effect the other way counts as inactive or inconclusive; further: potency means the concentration at half of the fitted maximal effect); settings: P. falciparum 3D7 proliferation inhibition
# [9] = qHTS for differential inhibitors of proliferation of Plasmodium falciparum line Dd2 (AID 1882; active means well fitted curve in the direction sought with a large enough effect; an effect the other way counts as inactive or inconclusive;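 further: compound exposure of 72 h on infected erythrocytes; plate controls were DMSO vehicle for no effect and 0.29 µM artemisinin for full effect; nearly all actives have a fitted effect of over 65% in size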); settings: series mostly up to 28.7 µM
# Method in brief: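 SYBR Green I DNA fluorescence read-out, ex 485/em 535 nm. Signals were normalized to 0.29 uM artemisinin and DMSO wells, then corrected using vehicle-only plates flanking each stack. Parasite growth ran 72 h in erythrocytes before lysis.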
# [10] = measured here: cell count channel max response
# [11] = measured here: lipid channel max response
# DNA repair nuclease/redox regulator APEX1 (Homo sapiens), sequence (P27695 whole entry, looked up): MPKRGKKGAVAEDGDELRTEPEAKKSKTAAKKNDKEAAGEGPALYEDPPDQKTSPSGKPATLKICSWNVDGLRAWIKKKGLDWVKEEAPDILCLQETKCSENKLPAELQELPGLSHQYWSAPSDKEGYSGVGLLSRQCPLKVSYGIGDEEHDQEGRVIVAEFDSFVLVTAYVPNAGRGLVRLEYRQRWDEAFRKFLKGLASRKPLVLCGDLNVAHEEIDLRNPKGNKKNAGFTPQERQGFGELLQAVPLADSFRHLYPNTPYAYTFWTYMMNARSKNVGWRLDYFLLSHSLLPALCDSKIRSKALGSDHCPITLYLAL
# Alpha-galactosidase A (Homo sapiens), sequence (P06280 whole entry, looked up): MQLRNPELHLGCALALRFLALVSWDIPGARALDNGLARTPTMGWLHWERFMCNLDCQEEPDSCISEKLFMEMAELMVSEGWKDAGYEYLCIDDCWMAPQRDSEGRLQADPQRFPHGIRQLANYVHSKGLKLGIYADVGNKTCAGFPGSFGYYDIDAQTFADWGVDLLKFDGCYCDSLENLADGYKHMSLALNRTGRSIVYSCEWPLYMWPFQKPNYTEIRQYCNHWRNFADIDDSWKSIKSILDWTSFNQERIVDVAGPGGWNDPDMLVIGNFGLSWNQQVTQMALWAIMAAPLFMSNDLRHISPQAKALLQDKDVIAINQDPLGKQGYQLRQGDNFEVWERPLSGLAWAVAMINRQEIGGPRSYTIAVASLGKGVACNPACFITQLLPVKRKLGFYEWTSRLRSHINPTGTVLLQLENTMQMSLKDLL
compound,measurement,setting,value
CCCC(=O)Nc1ncnc2c1ncn2[C@@H]1O[C@@H]2COP(=O)(O)O[C@H]2[C@H]1OC(=O)CCC,"activity change, negative = inhibition",[1]; at 57.5 µM (top of the series),1.77% (inactive)
same,max response,[1]; [10],-7.18%
same,max response,[1]; [11],-6.01%
C[C@@H]1CCC2[C@@H](C)[C@@H](O)O[C@@H]3O[C@@]4(C)CC[C@@H]1[C@@]23OO4 (some centres not stated),"activity change, negative = inhibition",[1]; at 57.5 µM (top of the series),-0.729% (inactive)
same,max response,[1]; [10],14.2%
same,max response,[1]; [11],15.2%
Cc1cc(C(=O)NNCc2ccccc2)no1,"activity change, negative = inhibition",[1]; at 25.7 µM (top of the series),-1.95% (inactive)
same,max response,[1]; [10],-16.5%
same,max response,[1]; [11],-16.7%
CC1=C(/C=C/C(C)=C/C=C/C(C)=C/C=C/C=C(C)/C=C/C=C(C)/C=C/C2=C(C)C(=O)CCC2(C)C)C(C)(C)CCC1=O,"activity change, negative = inhibition",[1]; at 57.5 µM (top of the series),5.18% (inactive)
same,max response,[1]; [10],20.9%
same,max response,[1]; [11],28.3%
Oc1cc(O)c2c(c1)OC(c1ccc(O)c(O)c1)C(O)C2 (configuration not stated),"activity change, negative = inhibition",[1]; at 57.5 µM (top of the series),7.06% (inactive)
same,max response,[1]; [10],2.83%
same,max response,[1]; [11],12.7%
CC1(C)S[C@@H]2[C@H](NC(=O)Cc3ccccc3)C(=O)N2[C@H]1C(=O)O,"activity change, negative = inhibition",[1]; at 25.7 µM (top of the series),-1.47% (inactive)
same,max response,[1]; [10],2.65%
same,max response,[1]; [11],2.53%
CN1Cc2c(N)cccc2C(c2ccccc2)C1 (configuration not stated),outcome,[2],inactive
same,"activity change, negative = inhibition",[1]; at 57.5 µM (top of the series),0.643% (inactive)
same,max response,[1]; [10],11.3%
same,max response,[1]; [11],9.26%
same,outcome,[3],inactive
CC1=C(/C=C/C(C)=C/C=C/C(C)=C/C=C/C=C(C)/C=C/C=C(C)/C=C/C2=C(C)CCCC2(C)C)C(C)(C)CCC1,"activity change, negative = inhibition",[1]; at 57.5 µM (top of the series),1.45% (inactive)
same,max response,[1]; [10],15.1%
same,max response,[1]; [11],17%
CC[N+](C)(C)Cc1ccccc1Br,outcome,[4],inactive
same,outcome,[5],inactive
same,outcome,[2],inactive
same,"activity change, negative = inhibition",[1]; at 25.7 µM (top of the series),-0.125% (inactive)
same,"activity change, negative = inhibition",[1]; at 57.5 µM (top of the series),0.506% (inactive)
same,max response,[1]; [10],1.39% and 57.6%
same,max response,[1]; [11],2.06% and 57.4%
same,outcome,[3],inactive
same,outcome,[6],inactive
same,outcome,[7],inactive
same,Potency,[8],14.1 µM (active)
same,outcome,[9],inactive
CCN(CC)Cc1cc(Nc2ccnc3cc(Cl)ccc23)ccc1O,"activity change, negative = inhibition",[1]; at 25.7 µM (top of the series),-2.24% (inactive)
same,max response,[1]; [10],-18.5%
same,max response,[1]; [11],-20.7%
O=c1ccn([C@@H]2O[C@H](CO)[C@@H](O)[C@H]2O)c(=O)[nH]1,"activity change, negative = inhibition",[1]; at 57.5 µM (top of the series),1.01% (inactive)
same,max response,[1]; [10],-6.37%
same,max response,[1]; [11],-5.71%
Cc1cn([C@H]2C[C@H](O)[C@@H](CO)O2)c(=O)[nH]c1=O,"activity change, negative = inhibition",[1]; at 57.5 µM (top of the series),-2.02% (inactive)
same,max response,[1]; [10],-24%
same,max response,[1]; [11],-24.4%
CC(C)(C)C(=O)OCOC(=O)[C@@H]1N2C(=O)[C@@H](N=CN3CCCCCC3)[C@H]2SC1(C)C,"activity change, negative = inhibition",[1]; at 25.7 µM (top of the series),-0.208% (inactive)
same,max response,[1]; [10],-9.59%
same,max response,[1]; [11],-6.96%
CCCC(=O)Nc1ncnc2c1ncn2C1OC2COP(=O)(O)OC2C1OC(=O)CCC (configuration not stated),"activity change, negative = inhibition",[1]; at 57.5 µM (top of the series),10.5% (inactive)
same,max response,[1]; [10],15.6%
same,max response,[1]; [11],29.9%
C=CCSSSCC=C,"activity change, negative = inhibition",[1]; at 57.5 µM (top of the series),6.54% (inactive)
same,max response,[1]; [10],-4.64%
same,max response,[1]; [11],3.63%
NC(=O)c1ncn(C2OC(CO)C(O)C2O)n1 (configuration not stated),"activity change, negative = inhibition",[1]; at 57.5 µM (top of the series),2.97% (inactive)
same,max response,[1]; [10],6.51%
same,max response,[1]; [11],12.6%
OCc1ccccc1O[C@@H]1O[C@H](CO)[C@@H](O)[C@H](O)[C@H]1O,"activity change, negative = inhibition",[1]; at 57.5 µM (top of the series),-1.43% (inactive)
same,max response,[1]; [10],-14.9%
same,max response,[1]; [11],-16.3%
